Assay results: the supplement of paper PMC7726561
The full ranking holds about 1,400 sequences; the median of “thermal melting temperature (Tm) of peptide-HLA complex” is about 60, and the lowest 2% start at about 45. This excerpt belongs to a sample that is enriched for the lowest values.

target: HLA-B*07:02; test: thermal melting temperature (Tm) of peptide-HLA complex; higher = more thermostable pHLA complex; conditions: C1R-B*07:02
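Also: lysates heated 10 min at 37–73 °C, complexes pulled down with pan-HLA I antibody, peptide signal by DIA-MS relative to 37 °C, Tm where half the complex is unfolded.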

Point of comparison: LPSKPSSTL, thermal melting temperature 58.1 °C. Against it:
- FPNIPGKSL — higher, 62 °C
- APRWLEEEAAL — higher, 62.7 °C
- IPIGGGTSV — lower, 41.6 °C
- QPASFAVSL — higher, 62.8 °C
- SPASRSISL — higher, 61 °C
- SPASFLRSL — lower, 40.6 °C
- NPRLNILDTL — lower, 51.2 °C
- GPIYPGHGM — higher, 59.2 °C
- YPRMQVTVF — higher, 61.9 °C
- APKSPSSEWL — lower, 51.9 °C
- YPRAQLEVSAL — higher, 61.5 °C
- APAPPTTTTI — higher, 61 °C
- VPMPLPTVL — higher, 62.6 °C
- RPALPSTQQL — lower, 57.6 °C
- APDKHHITPLL — lower, 43.7 °C
- TPMPKDVRQSL — lower, 44.5 °C
- KPHLPSVTYL — higher, 60.8 °C
- NVKKVSLEL — lower, 44.3 °C
- APAGLPRETL — the same, 58.1 °C
- IPDHFRPPL — higher, 60.4 °C
- VIRELSRAL — lower, 45.3 °C
- KPINVRVTTM — lower, 56 °C
- RPIESPGGSVL — lower, 45.3 °C
- LPGISREAL — lower, 41.3 °C
- QPRDPSSTL — lower, 43.5 °C
- SPRDPVLTL — higher, 64.4 °C
- SPRFPAQYL — higher, 62.6 °C
- RPLPGALGV — higher, 59 °C
- VPNAGRGLV — higher, 58.5 °C
- HPREPLPPIQ — lower, 51.3 °C
- IPSSHPVSL — lower, 56.2 °C
- HPREPALGP — lower, 55.3 °C
- RPAGPVAVGI — lower, 43.3 °C
- SPRVQFQSL — higher, 61.7 °C
- RPAEVGGMQL — higher, 59.1 °C
